Rab9 prom act: activators of Rab9 promoter | Huh7 Rab9 promoter-luciferase reporter, luminescence, 24 h | Potency, µM (titrated, usually from 9.22 µM), hits mostly activators | 320,000 tested, 2.8% active; also: nearly all actives have a fitted effect of over 60% in size
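Luminescence from Amplite-detected luciferase (10 minutes, ambient) reports Rab9 promoter activation. Before that, stable Rab9-luciferase Huh7 cells (1500/well, reduced-serum OP-MEM I plus 10% FBS) were exposed to compound for 24 hours at 37C.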
SMN2 splice enh: enhancers of SMN2 splice variant expression; HEK293 SMN2-luciferase splicing reporter, luminescence, 30-36 h; Potency, µM (doses to about 46.1 µM), actives largely listed as activators; 210,000 tested, 2.8% active; also: nearly all actives have a fitted effect of over 55% in size
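HEK293 cells carry an SMN2 […]–luciferase reporter in which exon 7 inclusion puts luciferase in frame. Cells were plated 10-12 h before compound addition, then incubated 30-36 h at 37C. ONE-Glo luminescence was read; sodium butyrate at 4.5 mM final served as control.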
NPC1 prom act: activators of NPC1 promoter | Huh7 NPC1 promoter luciferase reporter, 24 h | Potency, µM (series often up to 9.22 µM), hits mostly activators | 320,000 tested, 2.4% active | AID 485313; also: nearly all actives have a fitted effect of over 60% in size
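Stable NPC1-promoter luciferase Huh7 line; cpd (DMSO) 24 h, 37 °C, 5% CO2; Amplite luciferase reagent 10 min RT; luminescence readout. qHTS format.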
KinaseGlo FLuc: counter-screen: inhibitors of Kinase-Glo firefly luciferase. Potency, µM (doses to about 38.3 µM), hits mostly inhibitors. Q27757. 200,000 tested, 0.28% active. Kinase-Glo luciferase, ATP luminescence, 8 min. AID 1379; also: nearly all actives have a fitted effect of over 60% in size
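Recombinant Kinase-Glo luciferase, 10 uM ATP (linear range), luciferin; imidazole pH 7.2 / KCl / MgCl2 / Tween / BSA buffer; 8 min RT; luminescence.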
FLuc counter: firefly luciferase modulation, counter-screen for miR-21 project. purified FLuc, Km substrates, luminescence inhibition. Potency, µM (doses to about 57.5 µM), usual class: inhibitors. 360,000 tested, 6.9% active; also: nearly all actives have a fitted effect of over 55% in size
Target sequence (P08659 whole entry, looked up): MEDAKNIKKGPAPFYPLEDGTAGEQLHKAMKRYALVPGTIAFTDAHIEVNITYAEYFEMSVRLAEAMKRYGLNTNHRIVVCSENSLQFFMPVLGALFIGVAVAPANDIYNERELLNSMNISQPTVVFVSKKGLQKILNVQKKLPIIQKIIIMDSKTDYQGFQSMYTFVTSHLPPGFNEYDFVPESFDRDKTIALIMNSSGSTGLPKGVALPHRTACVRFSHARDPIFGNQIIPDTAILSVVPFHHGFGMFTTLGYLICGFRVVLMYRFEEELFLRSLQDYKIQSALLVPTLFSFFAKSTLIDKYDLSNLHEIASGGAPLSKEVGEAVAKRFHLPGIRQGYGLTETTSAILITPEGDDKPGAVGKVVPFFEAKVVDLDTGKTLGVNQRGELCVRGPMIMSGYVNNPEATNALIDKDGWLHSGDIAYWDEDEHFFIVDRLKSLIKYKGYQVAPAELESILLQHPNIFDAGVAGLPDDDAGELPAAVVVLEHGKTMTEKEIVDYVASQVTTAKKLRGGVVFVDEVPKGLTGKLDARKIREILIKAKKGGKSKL
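Biochemical qHTS of compounds, final roughly 60 µM downward over six points, against 10 nM purified firefly luciferase using Km concentrations of substrates (10 uM D-luciferin, 10 uM ATP) in Tris acetate pH 7.5 buffer; luminescence output.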
Hits are given with their value; . = inactive; ? = inconclusive; / = no result shown; [ ] = dose if it differs, or a comment. Sampled rows, rich in hits. Any-hit rate of the full collection: about 7.3%. Calls follow the shape of the dose curve; as a rule, active = well fitted curve in the direction sought with a large enough effect; inconclusive = small, poorly fitted or top-dose-only effect, or another doubt; inactive = no such curve, though single readings can be large; an effect the other way counts as inactive or inconclusive.

SMILES	Rab9 prom act	SMN2 splice enh	NPC1 prom act	KinaseGlo FLuc	FLuc counter
O=C(N/N=C/c1cccs1)c1cc(C2CC2)nc2ccccc12	.	.	.	.	.
O=C1C2=C(S[C@@H]3O[C@H](CO)[C@@H](O)[C@H](O)[C@H]3O2)C(=O)c2ccccc21	/	.	/	.	/
CCOC(=O)c1sc(NC(=O)c2ccc(C)o2)nc1C	.	13µM	.	?	6µM
Cc1cccc(NC(=O)c2ccc(COc3ccc4ccccc4c3)o2)n1	.	/	.	.	?
CC1CCN(C(=O)COC(=O)c2cccc(NS(=O)(=O)c3ccccc3)c2)CC1	.	/	.	/	17µM
O=C(Cn1ccn(-c2ccc(F)cc2)c(=O)c1=O)NCCc1ccccc1	/	/	/	/	.
COc1ccc(C(=O)Cn2cnc3ccccc3c2=O)cc1	3.2µM	/	?	/	13µM
COc1ccc(NC(=S)NC(=O)c2ccc(Br)o2)cc1	3.16µM	8.91µM	?	.	9.53µM
COC(=O)Nc1sc2c(c1C(N)=O)CCCCCC2	.	.	.	.	?
O=S(=O)(c1ccc2ccccc2c1)n1nc(-c2ccco2)nc1NCc1ccc(F)cc1	/	/	/	/	.
Cc1cccc(C(=O)NN/C=C/C(=O)c2ccccc2)c1	.	/	.	/	.
Cc1ccccc1OCCCSc1nc2ccccc2[nH]1	.	/	.	/	24µM
COc1ccccc1N1CCN(C(=O)CCn2nc(C)c(S(=O)(=O)N3CCCC3)c2C)CC1	/	/	/	/	.
COc1ccccc1C(=O)Nc1c(-c2ccccc2)nc2ccccn12	.[1.84 µM]	/	.	/	.
Cc1ccc(OCC(=O)N/N=C\c2cccs2)c([N+](=O)[O-])c1	.	.	.	.	12µM
O=C(CN1C(=O)C2CCCCN2c2ccc(C(=O)N3CCCC3)cc21)NCc1ccccc1 (configuration not stated)	/	/	/	/	.
Cc1cnc(NC(=O)c2ccc3ncsc3c2)s1	0.71µM	/	1.3µM	/	3µM
O=C(N/N=C/c1cccc(Oc2ccccc2)c1)c1cccc(O)c1	.	/	.	/	17µM
CCN(CC(=O)Nc1c(F)cccc1F)C(=O)CNC(=O)c1ccc(C)s1	?	/	?	/	15µM
O=C(Nc1ccc(F)cc1)/C(Cl)=C/c1ccccc1	2.51µM	14.1µM	3.98µM	.	1.2µM
O=C(Nc1ccccn1)c1cccc(S(=O)(=O)N2CCCc3ccccc32)c1	.	/	.	/	.
CC(C)(C)C1CCC(=NNc2nc3ccccc3[nH]2)CC1 (configuration not stated)	.	.	.	.	13µM
CCC(=O)Nc1ccc2c(c1)ncn2C	.	.	.	.	.
O=C(O)/C=C/C(=O)c1ccc2c(c1)CCc1ccccc1-2	?	/	.	/	24µM
Cc1ccc2nc(SC(C)C(=O)N3CCCCC3)[nH]c2c1 (configuration not stated)	.	.	.	.	?
SMILES	Rab9 prom act	SMN2 splice enh	NPC1 prom act	KinaseGlo FLuc	FLuc counter
O=C(NN=C1CCN(Cc2ccccc2)CC1)c1ccccc1O	.	/	.	/	24µM
O=C(CSCc1cc(=O)c2cc(F)ccc2[nH]1)Nc1ccccc1Cl	/	/	/	/	.
COc1ccc(/C(N)=N/OC(=O)CCC2CCCC2)cc1	.	/	.	/	.
CC(Sc1ncc(S(=O)(=O)c2ccc(C(C)C)cc2)c(N)n1)C(=O)Nc1ccccc1 (configuration not stated)	/	/	/	/	.
COc1cccc(/C=C/c2ccc3cccc(O)c3n2)c1	.	/	?	/	1.5µM
Cc1ccc(/C=C/C(=O)CCC(=O)O)cc1	?	/	.	.	6.7µM
O=C(CSc1nnc(-c2ccco2)n1Cc1ccccc1)OC1CCCCC1	3.2µM	?	?	.	9.5µM
Cn1c(SCC(=O)c2ccccc2)nnc1-c1ccccn1	3.5µM	/	?	/	17µM
CC(C)CCNC(=O)C1CCN(C(=O)N2CCOc3ccc(Cl)cc32)CC1	/	/	/	/	.
Nc1ccccc1SC1CC(=O)N(c2ccc3c(c2)OCCO3)C1=O (configuration not stated)	2.2µM	/	?	/	?
CC(C)(C)c1ccc(/C=N/OCC(=O)NCc2ccccc2)cc1	.	.	.	.	17µM
O=[N+]([O-])c1cccc(-n2nncc2-c2ccccc2)c1	.	/	.	/	.
CCOC(=O)Cn1c(=O)c2c(nc3n2CCN3c2ccc(CC)cc2)n(C)c1=O	/	/	/	/	13µM
COc1cccc(Nc2nc(CC(C)=O)ns2)c1	.	.	?	.	?
Cc1ccc2nc(C3CCCCC3)[nH]c2c1	2.8µM	/	1.8µM	/	9.5µM
CCc1nnc(NC(=O)c2ccc3c(c2)C(=O)N(C(C)(C)C)C3=O)s1	3.2µM	?	3.5µM	.	2.7µM
COc1cccc(/C=N/Nc2ccc([N+](=O)[O-])cc2)c1O	.	/	?	/	2.4µM
COc1cccc(NS(=O)(=O)c2cc3c4c(c2)C(C)C(=O)N4CCC3)c1 (configuration not stated)	/	/	/	/	.
CC(O)CNC(=O)C1CCN(Cc2ccc(OCc3ccccc3)cc2)CC1 (configuration not stated)	.	.	?	.	?
CN1CCN(c2ncc3nc(CCc4ccccc4)c(=O)n(CCC#N)c3n2)CC1	/	.	/	.	/
COc1ccc(NC(=O)NC2CCCCCCC2)cc1OC	.	/	.	/	?
CCOC(=O)c1c(C)c(C(=O)NCCc2ccccc2)c(C)n1C	3.5µM	16µM	?	.	?
Cc1ccc(-c2cc(C(F)(F)F)n3nc(-c4ccc(Cl)cc4)cc3n2)cc1	/	.	/	/	.
COc1cccc(N2CC(NC(=O)C(c3ccccc3)c3ccccc3)CC2=O)c1 (configuration not stated)	/	/	/	/	.
CCOC(=O)c1cnc(Nc2nc3ccccc3o2)nc1CN1CCN(C)CC1	.	13µM	.	.	.
SMILES	Rab9 prom act	SMN2 splice enh	NPC1 prom act	KinaseGlo FLuc	FLuc counter
O=C(CC1CCCCC1)Nc1nc2ccccc2s1	1.6µM	11µM	1.8µM	.	?
CCc1ccc(NC(=S)Nc2cccc(OC)c2)cc1	.	.	.	.	21.3µM
O=C(c1ccco1)N1CCN(C(=O)c2cc(-c3ccccn3)nc3ccc(Cl)cc23)CC1	.	.	.	.	19µM
COc1cccc(C(=O)Nc2ccc(NC(=O)Cc3ccccc3)cc2)c1	.	/	.	/	.
Cc1ccc(S(=O)(=O)N(CC(=O)NCCc2ccc(Cl)cc2)c2ccccc2C)cc1	/	.	/	/	.
O=C(N/C=C/c1ccccc1)Nc1ccc(Cl)cc1	4.5µM	?	3.5µM	.	6.7µM
Cc1ccc(/C=C/C(=O)NC(=S)Nc2ccc(S(=O)(=O)Nc3cc(C)on3)cc2)cc1	.	/	.	/	9.53µM
CCOc1ccc(-n2ccnc2SCC(=O)Nc2nc3ccc(C)cc3s2)cc1	/	/	/	/	.
COc1ccc(CCNC(=O)C(=O)NCC(c2ccc3c(c2)OCO3)N2CCOCC2)cc1 (configuration not stated)	/	/	/	/	.
O=C(O)c1ccc(N2C(=O)c3[nH]nc(-c4ccccc4)c3C2c2cccc(F)c2)cc1 (configuration not stated)	/	.	/	/	.
COc1cccc(-c2nnc3sc(-c4ccc(C)cc4)nn23)c1	.	.	.	.	.

Screens (PubChem BioAssay)
